Compound activity deposited in PubChem by several laboratories.
Sampled rows, rich in hits. Any-hit rate of the full collection: about 0.94%.
HER2 expr 66K: Her2 kinase expression inhibition; HER2 level % of control, % at 10 µM; SKBR-3 HER2 protein level, AlphaScreen, 18-24 h; hits give low values; 0.69% of 65,000 active;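 active means HER2 level under 5% of the carrier-only control; inconclusive means no clear call, values can overlap the other calls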;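 further: 100% = DMSO carrier and 0% = 500 nM PU-H71 HSP90 inhibitor; lower value means stronger loss of Her2 protein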
Target sequence (P04626 whole entry, looked up): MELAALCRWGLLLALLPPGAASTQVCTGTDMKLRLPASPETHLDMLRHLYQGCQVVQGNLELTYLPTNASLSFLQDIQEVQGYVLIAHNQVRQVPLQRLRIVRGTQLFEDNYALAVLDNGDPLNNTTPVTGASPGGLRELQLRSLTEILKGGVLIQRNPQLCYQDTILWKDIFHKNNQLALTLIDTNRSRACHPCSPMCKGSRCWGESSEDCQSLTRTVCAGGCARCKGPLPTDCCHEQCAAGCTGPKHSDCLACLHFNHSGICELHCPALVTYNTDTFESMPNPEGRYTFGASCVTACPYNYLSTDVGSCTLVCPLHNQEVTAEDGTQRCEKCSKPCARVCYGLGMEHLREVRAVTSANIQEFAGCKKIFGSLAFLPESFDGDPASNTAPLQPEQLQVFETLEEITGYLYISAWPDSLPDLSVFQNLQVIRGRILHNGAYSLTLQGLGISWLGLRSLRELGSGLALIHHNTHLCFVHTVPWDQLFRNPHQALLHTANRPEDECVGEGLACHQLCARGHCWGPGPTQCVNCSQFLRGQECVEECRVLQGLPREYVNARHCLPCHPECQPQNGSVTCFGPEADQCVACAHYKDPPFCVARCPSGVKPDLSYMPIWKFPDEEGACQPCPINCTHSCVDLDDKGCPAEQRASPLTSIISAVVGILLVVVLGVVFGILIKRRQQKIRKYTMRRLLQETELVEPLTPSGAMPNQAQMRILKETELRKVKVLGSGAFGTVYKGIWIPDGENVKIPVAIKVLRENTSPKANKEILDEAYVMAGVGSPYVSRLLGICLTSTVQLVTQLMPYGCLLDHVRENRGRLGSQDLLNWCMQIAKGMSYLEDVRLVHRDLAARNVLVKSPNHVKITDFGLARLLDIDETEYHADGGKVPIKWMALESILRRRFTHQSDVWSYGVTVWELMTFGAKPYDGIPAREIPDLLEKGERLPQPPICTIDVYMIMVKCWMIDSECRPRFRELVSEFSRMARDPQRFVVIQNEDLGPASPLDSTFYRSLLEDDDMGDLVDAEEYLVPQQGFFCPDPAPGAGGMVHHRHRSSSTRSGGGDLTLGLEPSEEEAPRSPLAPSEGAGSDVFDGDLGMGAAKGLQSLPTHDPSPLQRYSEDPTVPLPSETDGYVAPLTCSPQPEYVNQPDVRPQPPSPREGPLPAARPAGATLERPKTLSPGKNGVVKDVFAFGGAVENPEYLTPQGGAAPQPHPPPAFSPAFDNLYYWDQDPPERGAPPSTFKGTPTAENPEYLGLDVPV
SKBR3 24h inh: SK-BR-3 proliferation inhibitors; SK-BR-3 viability, CellTiter-Glo ATP luminescence, 24 h; hits give low values; viability, % at 10 µM; 0.47% of 41,000 active; AID 847;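 active means viability at or below the median of all test compounds minus 3 SD, in both replicates if run twice, cut at about 45% in these data; inconclusive means duplicate replicates that disagree with each other; inactive means viability above that cutoff in every replicate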;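 further: 100% = median untreated cell wells and 0% = median positive control drug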
MMP-13 inhibitor: blocks human MMP13 activity. P45452. MMP-13 fTHP FRET cleavage, Mca fluorescence. inhibition, % at 4 µM. 0.07% of 65,000 active;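 active means inhibition above the mean of compound-free control plate wells plus 3 SD, cut at about 14% in these data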;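 further: 0% = DMSO wells and 100% = wells with reference MMP-13 inhibitor after basal subtraction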
* = called active by the depositor; ? = inconclusive; . = not tested or not shown.

SMILES	HER2 expr 66K	SKBR3 24h inh	MMP-13 inhibitor
COc1ccc(CCNC(=O)CCSc2nc(-c3ccco3)cc(C(F)(F)F)n2)cc1OC	76	81	4
CCOC(=O)CSc1ncnc2c1nnn2-c1ccc(F)cc1	85	91	2
CCN1CCc2c(C#N)c(N3CCCCC3)nc(N3CCOCC3)c2C1	-22*	119	-47
N#CC1=C2SCN(c3ccccc3)CN2C(=O)CC1c1c(Cl)cccc1Cl (stereo unspecified)	68	.	6
O=C(NC1CCCCC1)/C(=N\O)c1ccccn1	111	115	0
CCOC(=O)Cn1nnnc1C(CC)N(Cc1cccs1)Cc1cc2ccc(OC)cc2[nH]c1=O (stereo unspecified)	-9.3*	101	2
CCOc1ccccc1N(CC(=O)NC1CCCCC1)S(C)(=O)=O	111	.	5
O=C(c1n[nH]c(=O)c2ccccc12)N1CCN(c2ccc(F)cc2)CC1	97	.	-2
OCCNc1nc(C2CC2)nc2c1nnn2Cc1ccccc1Cl	80	69	1
CCCn1c(Nc2nc3ccccc3n2C)nc2ccccc21	-22*	9.8*	-13
CCCS(=O)(=O)c1nnnn1-c1cccc(OC)c1	-22*	?	2
COc1ccc(-c2cc(N)n(S(=O)(=O)c3c(F)c(F)c(F)c(F)c3F)n2)cc1OC	-13*	.	6
Nc1nc(-c2cccs2)c(NC(=O)c2ccccc2)s1	-11*	.	0
Nc1nnnn1/N=C/C=C/c1ccccc1	84	90	0
COc1ccccc1Oc1ccc(S(=O)(=O)NCc2ccccn2)cc1	86	92	10
O=c1[nH]c(SCc2ccc(Cl)cc2)nc2c1CCC2	72	105	33*
O=C(CSCc1n[nH]c(=O)[nH]1)NCCOc1cccc(Oc2ccccc2)c1	110	108	15*
Cc1cccc2cc(COC(=O)C(C)(C)C)c(=O)[nH]c12	72	107	-1
O=C1CC(c2ccncc2)c2cc3c(cc2N1)OCO3 (stereo unspecified)	109	102	4
CCOC(=O)CSc1nc2c(c(=O)n(C)c(=O)n2C)n1CCCc1ccccc1	122	92	10
COc1cccc(-c2nnn(CC(=O)O)n2)c1	-22*	99	5
Cc1nn(C)c(C)c1S(=O)(=O)N(CC(=O)NCCN1CCOCC1)c1ccc(C(C)C)cc1	76	.	4
CCCc1nnc(NC(=O)c2c(O)c3cccc4c3n(c2=O)CCC4)s1	61	.	1
C/C(NCc1cccnc1)=C(\C#N)C(=O)NCc1ccccc1	152	65	4
CC1CN=C(N(C(=O)Nc2ccccc2)c2ccc(S(=O)(=O)N3CCOCC3)cc2)S1 (stereo unspecified)	1.3*	.	-2
SMILES	HER2 expr 66K	SKBR3 24h inh	MMP-13 inhibitor
CC(NC(=O)Cc1cccs1)C(c1cccs1)N1CCN(c2ccccc2F)CC1 (stereo unspecified)	94	.	4
OCCN1CCN(C(c2cccs2)c2ccc3cccnc3c2O)CC1 (stereo unspecified)	48	91	-2
CC1(C)CCCC2=C1CC1C(=O)N(Cc3cccnc3)C(=O)C1C2 (stereo unspecified)	-22*	110	3
NS(=O)(=O)c1ccc(NC(=O)CSC2=NC(=O)C(c3ccccc3)C(=O)N2)cc1 (stereo unspecified)	94	.	3
CCOc1ccccc1NS(=O)(=O)c1ccc(Br)s1	104	77	-2
COc1cc(NC(=O)c2cccs2)c(OC)cc1NC(=O)c1ccco1	92	92	4
Cc1nc(N)sc1-c1csc(Nc2ccc(Cl)cn2)n1	87	83	16*
Cn1c(=O)c2c(nc(CN3CCN(C(=O)c4ccco4)CC3)n2CCCc2ccccc2)n(C)c1=O	105	.	17*
COc1cccc(-c2nc(C(N)=O)c3[nH]c(=O)n(-c4cccc(Cl)c4)c3n2)c1OC	97	.	-4
COC(=O)C1=C(N)Oc2cc(C)oc(=O)c2C1c1ccncc1 (stereo unspecified)	202	102	3
Nc1nnnn1/N=C/C(Br)=C/c1ccccc1	-20*	180	1
CNC(=O)c1ccsc1NC(=O)c1ccccc1	95	.	3
N=c1n(CCN2CCCCC2)c2ccccc2n1CC(O)c1cccc(Br)c1 (stereo unspecified)	35	44*	-2
COc1ccc(-c2oc(/N=C/N3CCOCC3)c(C#N)c2-c2ccc(OC)cc2)cc1	103	124	8
Cc1cc(NS(=O)(=O)c2cccs2)no1	-30*	99	-2
CCOC(=O)c1c(C)oc2c1c(C=NC1CCS(=O)(=O)C1)c(O)c1ccccc12 (stereo unspecified)	63	56	0
COc1ccc(-c2nc(C(N)=O)c3[nH]c(=O)n(-c4cccc(Cl)c4)c3n2)cc1OC	-12*	.	-4
CC1(C)CC(=O)c2c(noc2-c2ccccc2)C1	107	.	1
CCCCn1c(SCC(=O)c2ccc(OC)cc2OC)nc2cc(S(N)(=O)=O)ccc21	97	.	1
